PI5P4Ka inh: PI5P4K alpha (human) kinase inhibition; hit rate 1.2% among 330,000; PI5P4Kalpha enzyme, ADP-Glo luminescence, 60 min; active compounds read low; AID 652105; max response, %; active = max response of -50% or lower; inconclusive = between -30% and -50%; inactive = -30% or higher; note: value at the top dose of about 77 µM; % is set by controls: 0 for no effect and ±100 for the full control effect
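Controls without substrate or without enzyme flank wells where PI5P4Kalpha converts substrate using 5 microM ATP (final). Incubation lasts 60 minutes at room temperature; ADP formed is read by ADP-Glo luminescence.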
PLK1 PBD block: inhibitors of human PLK1 polo-box domain binding | Plk1 PBD binding of FITC phosphopeptide, fluorescence polarization | P53350 | hit rate 2.8% among 360,000 | Potency, µM, without a hit: max response, negative = inhibition, usual class: inhibitors; note: potency is the fitted concentration of half-maximal effect; series mostly up to about 57 µM; % is set by controls: 0 for no effect and ±100 for the full control effect; nearly all actives have a fitted effect of over 65% in size
HP1b binding inh: blocks HP1-beta chromodomain binding to methylated histone tails; Potency, µM (titrated, usually from 114 µM), inactives show at the top dose activity change, negative = inhibition, hits mostly inhibitors; hit rate 0.56% among 390,000; AlphaScreen HP1-beta / biotin-H3K9me3 peptide binding; note: potency is the fitted concentration of half-maximal effect; nearly all actives have a fitted effect of over 70% in size
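AlphaScreen: HP1-beta (50 nM) preformed 30 min with biotin-H3(1-18)K9me3 peptide (50 nM) in PBS pH 7.4, 0.01% Tween-20. Compound added for 30 min at RT, then streptavidin donor/nickel chelate acceptor beads (10 ug/mL) for 30 min.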
BAZ2B inh: blocks human BAZ2B; hit rate 4.4% among 360,000; AlphaScreen BAZ2B-H3K14Ac peptide displacement; Q9UIF8; Potency, µM (highest dose often 114 µM), for the others: top-dose activity change, negative = inhibition, actives largely listed as inhibitors; note: potency is the fitted concentration of half-maximal effect; % is set by controls: 0 for no effect and ±100 for the full control effect; nearly all actives have a fitted effect of over 60% in size
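AlphaScreen displacement of biotin-H3(5-23)K14Ac peptide (50 nM final) from BAZ2B (50 nM final) in PBS pH 7.4, 0.01% Tween-20; complex preformed 30 min RT, then compounds (top 110 uM) 30 min RT, beads 20 min dark.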
G9a inh: G9a (human) methyltransferase inhibition; hit rate 8.8% among 350,000; Potency, µM (highest dose often 102 µM), inactives show at the top dose activity, negative = inhibition, usual class: inhibitors; Q96KQ7; G9a H3K9 monomethylation, AlphaScreen, 2 h; note: potency is the fitted concentration of half-maximal effect; % is set by controls: 0 for no effect and ±100 for the full control effect; nearly all actives have a fitted effect of over 75% in size
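Using a bead-based AlphaScreen, monomethylated H3K9 product from 2 h room-temperature reactions (G9a 20 nM, peptide 500 nM, SAM 20 uM) was detected with 0.5 ug/mL rabbit anti-H3K9me1 antibody.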
JMJD2A Tudor inh: inhibitors of human JMJD2A Tudor domain; O75164; AlphaScreen JMJD2A-Tudor / H3K4me3 peptide binding; Potency, µM (series often up to 114 µM), inactives show at the highest dose activity change, negative = inhibition, usual class: inhibitors; hit rate 4.4% among 390,000; AID 504339; note: potency is the fitted concentration of half-maximal effect; % is set by controls: 0 for no effect and ±100 for the full control effect; nearly all actives have a fitted effect of over 50% in size
Target sequence (O75164 whole entry, looked up, the tested form may be a part): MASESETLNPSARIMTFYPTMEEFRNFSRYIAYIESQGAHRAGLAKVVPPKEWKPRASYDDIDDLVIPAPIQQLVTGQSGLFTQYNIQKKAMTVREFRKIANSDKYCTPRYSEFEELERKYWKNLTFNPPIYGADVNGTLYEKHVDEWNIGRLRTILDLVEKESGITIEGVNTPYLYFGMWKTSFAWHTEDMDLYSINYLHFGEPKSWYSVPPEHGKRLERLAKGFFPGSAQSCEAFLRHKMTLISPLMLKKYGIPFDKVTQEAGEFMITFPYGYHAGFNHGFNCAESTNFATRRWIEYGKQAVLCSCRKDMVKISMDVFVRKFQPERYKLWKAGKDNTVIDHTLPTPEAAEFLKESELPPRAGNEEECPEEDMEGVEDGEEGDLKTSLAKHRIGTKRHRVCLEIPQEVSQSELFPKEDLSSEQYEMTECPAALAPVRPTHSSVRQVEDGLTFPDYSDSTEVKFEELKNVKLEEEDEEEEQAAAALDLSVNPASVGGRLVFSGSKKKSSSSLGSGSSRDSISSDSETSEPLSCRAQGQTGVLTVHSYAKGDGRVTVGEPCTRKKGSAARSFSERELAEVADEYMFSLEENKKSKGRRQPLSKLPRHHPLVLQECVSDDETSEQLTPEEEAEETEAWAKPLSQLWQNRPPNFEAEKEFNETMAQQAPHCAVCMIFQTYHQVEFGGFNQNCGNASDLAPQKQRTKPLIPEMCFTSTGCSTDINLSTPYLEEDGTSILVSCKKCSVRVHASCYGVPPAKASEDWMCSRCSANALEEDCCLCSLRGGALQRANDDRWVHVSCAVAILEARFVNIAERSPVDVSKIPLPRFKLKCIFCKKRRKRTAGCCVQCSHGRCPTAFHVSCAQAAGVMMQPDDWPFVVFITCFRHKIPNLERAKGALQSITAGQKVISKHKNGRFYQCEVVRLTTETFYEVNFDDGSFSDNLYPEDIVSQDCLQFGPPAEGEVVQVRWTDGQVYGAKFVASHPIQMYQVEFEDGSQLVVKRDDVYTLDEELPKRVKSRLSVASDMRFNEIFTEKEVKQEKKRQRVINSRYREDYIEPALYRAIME
The depositor's hits bear a star; ? = inconclusive; . = no result shown; ! = not active in a repeat; [ ] = dose if it differs, or a comment. Shown are actives, neighbours in structure and some others; about 12% of the full set was active somewhere. Unless noted, calls come from the whole dose curve; as a rule, active = well fitted curve in the direction sought with a large enough effect; inconclusive = small, poorly fitted or top-dose-only effect, or another doubt; inactive = no such curve, though single readings can be large; an effect the other way counts as inactive or inconclusive.

SMILES	PI5P4Ka inh	PLK1 PBD block	HP1b binding inh	BAZ2B inh	G9a inh	JMJD2A Tudor inh
Cc1cccc(/C=C2/Sc3ccc(C(=O)NCCCN4CCOCC4)cc3NC2=O)c1	.	.	.	?	1%[59 µM]	.
O=C(CNC1=NCCC1)c1ccc(Cl)cc1	2	-7%	28%	3%	28µM*	-10%
CN1C(=O)C2(NC(=O)c3ccccc3N2C)c2ccccc21 (stereo not drawn)	-16	3%	29%	4%	-6%[59 µM]	-17%
COc1ccc(C)cc1NCc1ccc(OC)c(C)c1OC	9	-4%	?	22µM*	8.9µM*	20µM*
Cc1ccccc1C(=O)Nc1ccnn1C1CCN(C(=O)c2ccoc2)CC1	2	-3%	12%	-12%	4%	-9%
COc1ccc(-c2n[nH]c(=S)n2-c2ccc(Br)cc2)cc1OC	9	-6%	6%	-32%	1.6µM*	50µM*
N#C/C(=C\c1ccc(Cl)cc1)c1n[nH]c(Cn2cncn2)n1	0	-16%	20%	?	-3%	?
c1ccc(Nc2nc(-c3ccccc3)c(-c3ccccc3)s2)cc1	.	.	64%	.	.	-22%
CCC(O)CC(C(=O)NNc1ccccc1)C(=O)NNc1ccccc1 (stereo not drawn)	8	-13%	?	-2%	7.9µM*	-16%
COc1ccc(NC(=O)c2cc3c(=O)n(C)c4cc(Cl)ccc4c3s2)cc1Cl	.	.	22%	3%	-15%[59 µM]	-11%
O=C(Nc1cc(Cl)ccc1-n1cncn1)C1CC1	6	4%	31%	-38%	-21%[12.7 µM]	-9%
COCCCNCCCOc1ccc(C(C)(C)c2ccccc2)cc1	-2	-3%	?	45µM*	2.8µM*	6.3µM*
Cc1nc2cc(N3CCOCC3)c(NC(=O)C3CC3)cc2c(=O)n1Cc1ccccc1	-27	-5%	11%	?	50µM*	?
O=C(Nc1ccc2c(c1)oc1ccccc12)N1CCOCC1	-4	-1%	48%	4%	6%	-7%
CCN(CCCNC(=O)c1cc2c(=O)[nH]c3ccc(C)cc3c2s1)Cc1ccccc1	.	.	-2%	?	?	?
COCCCN1C(=O)C(CC(=O)NCc2cccs2)CC(C(=O)N(C)C)=C1C (stereo not drawn)	-1	-2%	.	.	.	.
CCOC(=O)c1c(C)sc(-c2c(-c3cccc(Cl)c3)[nH]c3c2c(=O)n(C)c(=O)n3C)c1O	.	.	23%	?	?	?
O=C(NCc1ccccc1)c1ccc2c(=O)n(CC3CCCO3)c(=S)[nH]c2c1 (stereo not drawn)	3	-4%	41%	9%	-15%	89µM*
O=C(Nc1ccc(Cl)cc1)OCCn1nnnc1C(c1ccccc1)N1CCOCC1 (stereo not drawn)	3	-6%	47%	15%	12%[12.7 µM]	-8%
S=c1[nH]nc(Cc2cccs2)n1-c1ccccc1	-5	-11%	32%	-32%	10%[0.501 µM]	7.9µM*
O=C(CC1C(=O)Nc2ccccc2N1CC(=O)N1CCCC1)Nc1ccc(Br)cc1 (stereo not drawn)	-2	-2%	28%	2%	0.28µM*	-18%
O=c1cc(O)cc(/C=C/c2ccc(O)c(O)c2)o1	.	.	.	.	4µM*	.
COc1cc(C2CC(=O)Nc3cc4c(cc32)OCCO4)cc(Br)c1OC (stereo not drawn)	.	.	39%	6%	6%[59 µM]	-9%
C#CCOCCOCCOCCNc1nc(N2CCN(C(=O)[C@H](CCC(=O)O)n3cc(C(N)Cc4ccc(O)cc4)nn3)CC2)nc(N2CCN(C(=O)[C@H](Cc3ccc(O)cc3)n3cc(C(N)[C@H](C)CC)nn3)CC2)n1 (stereo partly drawn)	.	.	.	50µM*	-26%[12.7 µM]	.
O=C(c1ccncc1)N1CCC2(CCCN(c3cccc(-c4ccccc4)c3)C2)CC1	.	.	.	.	0%[12.7 µM]	.
SMILES	PI5P4Ka inh	PLK1 PBD block	HP1b binding inh	BAZ2B inh	G9a inh	JMJD2A Tudor inh
CCCCNC(=O)Cn1c(=O)c2c(ncn2CC)n(Cc2ccccc2)c1=O	-2	-2%	45%	2%	-6%[2.33 µM]	-5%
O=C(NCc1n[nH]c(=S)n1Cc1ccccc1)c1ccccc1	1	?	8%	-12%	35%	?
O=C(O)/C(=C\c1ccc(Cl)c([N+](=O)[O-])c1)c1ccc(S(=O)(=O)N2CCCC2)s1	-25	-26%	-2%	56µM*	-4%[2.33 µM]	?
CCOC(=O)C1=CCN(S(=O)(=O)c2ccccc2Br)C1c1cccc(C)c1 (stereo not drawn)	-3	0%	.	.	.	.
COCCNCCCOc1ccc(C(C)(C)c2ccccc2)cc1	2	-6%	?	35µM*	10µM*	0.79µM*
Cc1c(C(=O)O)cccc1-c1ccc(/C=N/Nc2ccc(Br)cc2)o1	-24	?	-13%	50µM*	10µM*	?
Cc1nnc(SCC(=O)NCc2ccc3c(c2)OCO3)[nH]c1=O	.	-2%	24%	-32%	50µM*	-17%
C=CC(=O)Nc1cccc(CN2C(=O)N(c3cc(OC)cc(OC)c3)Cc3cnc(NCCCCN(CC)CC)nc32)c1	1	-5%	3%	.	.	?
N#Cc1sc(=O)[nH]c1Cl	?	?	17%	.	.	89µM*!
O=C(COC(=O)c1ccc(C(F)(F)F)cc1)NC(=O)C1CCCCC1	.	.	32%	.	.	-13%
Cc1ccc(N=Cc2cc(C)n(C3CCCC3)c2C)cc1	.	-6%	9%	?	15%[0.0925 µM]	-29%
Clc1cc2c(nn1)Nc1ccccc1S2	-4	-15%	25%	0%	5%	-9%
CCC(C)NCCOCCOc1ccc(C)cc1Br (stereo not drawn)	.	-6%	?	56µM*	?	2.5µM*
CCN(CC)C(=O)c1sc2nc(-c3ccc(OC)cc3)cn2c1C	0	4%	-4%	-39%	?	-19%
O=C(Cc1ccc(-c2ccccc2)cc1)N1CCOCC1	1	-15%	9%	-2%	-1%[12.7 µM]	-20%

Screening results as filed in PubChem BioAssay.
